# RE007 growth inh – less growth of the S. pombe RE007 Vpr strain; S. pombe RE007 Vpr strain, BacTiter-Glo ATP luminescence, 24 h; Potency, µM (top dose mostly 92.2 µM), for inactives: at the highest dose activity change, negative = less growth, hits mostly inhibitors; hit rate 0.21% among 360,000; AID 651644; active = well fitted falling curve with a large enough effect; inconclusive = small, poorly fitted or top-dose-only effect; inactive = no such curve, though single readings can be large or run the other way; also: nearly all actives have a fitted effect of over 50% in size
#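 Fission yeast RE007 carrying one integrated HIV-1 vpr copy, seeded at OD 0.01 in PMG+AL medium with 23 nL pinned compound. Grown 24 h at 30 degrees; viability read by BacTiter-Glo luminescence after 5 min.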
# Tb PYK inh – T. brucei pyruvate kinase inhibition. AID 624173. TbPYK enzyme, Kinase-Glo Plus ATP luminescence, 45 min. Potency, µM (top dose mostly 76.8 µM), inactives show top-dose activity, negative = inhibition, usual class: inhibitors. hit rate 0.12% among 410,000. Q57TT1; also: nearly all actives have a fitted effect of over 50% in size
#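 In this concentration-response screen, enzyme-free wells defined baseline while DMSO plates tracked drift. Each reaction combined TbPYK, substrate, compound and 130 uM ADP for 45 min at room temperature. Kinase-Glo Plus luminescence gave the signal.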
# Sm TGR inh – inhibitors of Schistosoma mansoni thioredoxin glutathione reductase; purified TGR, DTNB reduction, TNB absorbance 405 nm; hit rate 3% among 360,000; Potency, µM (top dose mostly 114 µM), inactives show at the top dose activity change, negative = inhibition, usual class: inhibitors; Q962Y6; also: nearly all actives have a fitted effect of over 60% in size
#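 Kinetic colorimetric format: TGR-catalysed, NADPH-driven DTNB reduction monitored via TNB absorbance. Enzyme dispensed at 20 nM; compound exposure 15 min at room temperature before reaction start.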
# LmPK inhibitor – blocks Leishmania mexicana pyruvate kinase activity; hit rate 0.37% among 290,000; Q27686; purified LmPK, Kinase-Glo ATP luminescence, 1 h; Potency, µM (top dose mostly 57.5 µM), inactives show at the highest dose activity change, negative = inhibition, usual class: inhibitors
# Target sequence (Q27686 whole entry, looked up): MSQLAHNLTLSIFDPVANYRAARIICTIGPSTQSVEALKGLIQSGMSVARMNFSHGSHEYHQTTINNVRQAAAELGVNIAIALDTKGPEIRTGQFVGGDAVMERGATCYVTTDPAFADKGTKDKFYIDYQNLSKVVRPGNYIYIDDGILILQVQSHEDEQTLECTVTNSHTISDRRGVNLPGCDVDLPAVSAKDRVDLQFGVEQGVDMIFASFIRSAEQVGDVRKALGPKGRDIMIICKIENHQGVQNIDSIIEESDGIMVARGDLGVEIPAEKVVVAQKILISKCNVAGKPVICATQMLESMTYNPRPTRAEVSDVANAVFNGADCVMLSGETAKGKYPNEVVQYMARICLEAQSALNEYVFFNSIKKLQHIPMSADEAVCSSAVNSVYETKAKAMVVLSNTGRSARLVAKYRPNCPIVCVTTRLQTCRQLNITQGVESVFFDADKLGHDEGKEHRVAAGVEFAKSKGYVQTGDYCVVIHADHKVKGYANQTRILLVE
#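 ATP generated from ADP (0.1 mM) and PEP (0.5 mM) by 0.1 nM LmPK over 1 h at room temperature (pH 7.2 imidazole buffer) was detected by coupled luciferase luminescence. Values were normalized to uninhibited and no-enzyme wells.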
# Starred values were filed as active, the others as inactive; ? = inconclusive; · = not tested or not shown; ! = not confirmed by another sample; [ ] = remark or other dose. Only some compounds are listed: those with a hit (about 3% of all), similar ones and a draw of the others. Unless noted, calls follow the shape of the dose curve; as a rule, active = well fitted curve in the direction sought with a large enough effect; inconclusive = small, poorly fitted or top-dose-only effect, or another doubt; inactive = no such curve, though single readings can be large; an effect the other way counts as inactive or inconclusive. % is scaled to controls: 0 for no effect and ±100 for the full control effect; potency is read from the fitted curve at half-maximal effect.
SMILES,RE007 growth inh,Tb PYK inh,Sm TGR inh,LmPK inhibitor
Cc1ccc2sc(N(Cc3cccnc3)C(=O)CCS(=O)(=O)c3ccccc3)nc2c1C,·,0%[15.4 µM],35µM*,·
Cc1ccc(-n2c(-c3ccccc3)n[nH]c2=S)cc1,10%,?,-26%,?
Cc1ccccc1CNC(=O)C1CCCCN1S(=O)(=O)c1ccc(F)cc1 (stereo not given),·,9%,7%,·
O=C1C=C(O)c2cccc3cccc1c23,11%,-2%,5%,0%
COc1ccc(-c2nnc3ccc(SCC(=O)Nc4cc(C)on4)nn23)cc1,·,·,7%,1%[11.5 µM]
CCC(=O)Nc1ccc(Cl)c(NC(=S)NC(=O)c2ccco2)c1,2%,-3%,?,-5%
Cc1nnc(SCC(=O)N2N=C(c3ccc(Cl)cc3)CC2c2ccco2)[nH]c1=O (stereo not given),?,-9%,13µM*,0%
c1cc(C(c2nnnn2C2CCCC2)N2CCOCC2)ccn1 (stereo not given),-3%,-2%,28µM*,-7%
O=C(CN1C(=O)COc2ccccc21)N1CCOCC1,-13%,-2%,0%,4%
O=C1c2cccnc2C(Nc2cccc(F)c2)N1Cc1ccco1 (stereo not given),18%,2%,35µM*,3%
CCOc1ccc(CC(=O)C2C(=O)CC(C)(C)CC2=O)cc1OCC,-6%,-3%,13µM*,4%
Clc1nssc1=Nc1ccc(Br)cc1,?,?,-18%,2%
COc1ccc(N2C(=O)CC(N3CCN(c4ccccc4F)CC3)C2=O)cc1 (stereo not given),-24%,3%,?,1%
Cc1cc2c(C)cc(=O)[nH]c2cc1NC(=O)CCl,14%,-12%,10µM*,4%
O=C(NCc1n[nH]c(=S)n1-c1cccc(Cl)c1)c1ccc(S(=O)(=O)N2CCCCC2)cc1,-19%,?,1%,12%
COc1ccc(NC(=O)CCC(=O)c2ccc(F)cc2)cc1,-11%,2%,·,·
O=C(Cn1nc(Cl)nc1Cl)c1ccc(F)cc1,10%,-1%,9%,0%
CCn1c(=O)cc(OCC(=O)NCc2ccc(C)o2)c2ccccc21,-6%,-6%,35µM*,-2%
CCOc1ccc(CC(=N)C2=C(O)CC(C)(C)CC2=O)cc1OCC,24%,-3%,-13%,5%
O=C(CSc1ccc2nnc(-c3ccccn3)n2n1)NCc1ccco1,9%,-8%,40µM*,3%
S=C(NCc1ccco1)Nc1cc(-c2ccccc2)[nH]n1,0%,-19%,16µM*,-3%
CCOC(=O)c1cc(C)n(CCc2ccccc2)c1C,-23%,1%,1%,-1%
CC1(C(=O)NS(=O)(=O)c2cccc(OC(F)F)c2)CCN1C(=O)Cc1cccs1 (stereo not given),2%[18.4 µM],-5%,·,·
COc1ccc(-c2ccc(CCC(=O)O)n2Cc2ccco2)cc1,-4%,4%,25µM*,11%
COc1ccc(C(=O)OCCc2cc3ccccc3c(=O)o2)cc1,-10%,-1%,?,·
SMILES,RE007 growth inh,Tb PYK inh,Sm TGR inh,LmPK inhibitor
CCOc1ccc(NC(=O)CC2C(=O)OCCN2CC)cc1 (stereo not given),·,-7%,11µM*,·
COc1cccc(NC(=O)CSc2nnc(NC(=O)NC3CCCCC3)s2)c1,·,3%,5%,·
Cc1ccc(CS(=O)Cc2ccc(C(=O)NC3CCCCCC3)o2)cc1 (stereo not given),2%,-8%,?,5%
c1nc(NCCN2CCOCC2)c2sc3nc(N4CCOCC4)c4c(c3c2n1)CCC4,-16%,0%,45µM*,-1%
COc1ccc(OC)c(C(c2c(O)nc(SC)[nH]c2=O)c2c(O)nc(SC)[nH]c2=O)c1,4%,?,1.4µM*,-4%
COC(=O)C[C@]1(C(=O)OC)CN(C#N)N(c2ccc(Cl)cc2)C12c1ccccc1-c1ccccc12,18%,1%,-33%,4%
CCOC(=O)C1(CCc2ccccc2)CCN(C2CCSCC2)CC1,-2%,2%,11µM*,-2%
CCN1C(=O)/C(=C\c2ccco2)C(C(=O)OC)=C1C,-20%,-7%,-3%,6%
CCCNc1c(N)c(=O)oc2ccccc12,5%,5%,-27%,1%
O=C(O)c1cccc(S(=O)(=O)Nc2ccc([N+](=O)[O-])cc2O)c1,7%,0%,7%,3%
COc1cccc(CN2CCNC(=O)C2CC(=O)O)c1OC (stereo not given),-7%,5%,40µM*,-2%

# Screens from PubChem.
